This note sets out measurements from PubChem BioAssay (Tox21).

Activity calls are given as the source filed them. The call rests on the fitted dose curve; in most records, active means well fitted activation curve with a large enough effect in the repeat runs; inconclusive means weak or mixed curves; inactive means flat fitted curve, though single readings scatter.
On the % scale 0 is the no-effect control and ±100 the full control effect.

The target of the experiment is KiSS-1 receptor (Homo sapiens) (UniProt Q969F8). Put plainly: Human kisspeptin (KISS1R) small molecule agonists, calcium flux assay in KISS1R-HEK293 cells (AID 1920064). The note with it: KISS1R-HEK293, calcium flux fluorescence, agonist; series mostly up to 76.8 µM. From the text: National Center for Advancing Translational Sciences [NCATS]
KiSS-1 receptor (Homo sapiens), sequence (Q969F8 whole entry, looked up): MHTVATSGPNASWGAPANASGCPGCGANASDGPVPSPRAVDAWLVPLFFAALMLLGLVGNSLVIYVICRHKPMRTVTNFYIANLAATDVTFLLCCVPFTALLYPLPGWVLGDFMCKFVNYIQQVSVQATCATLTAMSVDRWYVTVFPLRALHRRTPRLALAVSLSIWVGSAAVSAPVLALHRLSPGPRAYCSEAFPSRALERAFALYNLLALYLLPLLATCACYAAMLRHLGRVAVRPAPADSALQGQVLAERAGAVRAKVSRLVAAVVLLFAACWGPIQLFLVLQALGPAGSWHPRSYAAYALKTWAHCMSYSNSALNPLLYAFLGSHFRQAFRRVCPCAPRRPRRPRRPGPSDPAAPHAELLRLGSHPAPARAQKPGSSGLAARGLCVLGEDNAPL
Division of Preclinical Innovation [DPI]
U.S. Environmental Protection Agency [EPA]
National Institutes of Environmental Health Sciences [NIEHS]
National Toxicology Program [NTP]
U.S. Food and Drug Administration [FDA]
Kisspeptin and its receptor KISS1R play key roles in mammalian reproduction due to their involvement in the onset of puberty and control of the hypothalamic-pituitary-gonadal axis such as regulates GnRH release from the hypothalamus. The kisspeptin/KISS1R system also plays a direct role in peripheral organs (including the ovary, testis, uterus, and placenta) and is implicated in reproductive diseases such as miscarriage and polycystic ovary syndrome (PCOS). Abnormal KISS1R activity is associated with abnormal puberty, infertility, endometriosis, and hormone-dependent tumors. The KISS1 receptor (KISS1R, also called GPR54), a G-protein-coupled receptor (GPCR), acts (through phospholipase C) to increase intracellular inositol trisphosphate and then release intracellular calcium stores. Cell-based KISS1R-HEK293 assay is using HEK293 cells that have been genetically engineered to express the human KISS1R, which activity can be measured by calcium signaling. A compound/drug can activate (agonist) KISS1R that can be monitored by levels of intracellular calcium.
KISS1R-HEK293 cells developed by Codex Corp contain human KISS1R gene, which was stably integrated into HEK 293 cells. The compound activation can be detected by fluorescence intensity via calcium flux assay. This cell line has been used to screen the Tox21 10K compound library to identify agonists of KISS1R.
KISS1R-Hek293 cells were dispensed at 1500 cells/4uL/well in 1536-well black wall/clear bottom plates using a multidrop dispenser. After the assay plates were incubated at a 37 C/5% CO2 incubator for 18 hours, 4 microL of Calcium Dye Solution was added to each well. The plates were incubated at 37 C for 1 hour. And then 23 nL of compounds dissolved in DMSO, positive controls, or DMSO only was transferred to the assay plate by a pin tool station. The fluorescence intensity in the plates was measured using FDSS 7000EX kinetic plate reader with a filter set of Ex/Em=480/540 for 3 min at 1 sec intervals. Each test compound was measured at 15 concentrations and in triplicates.
Turning to `CC(=O)CC(c1ccc([N+](=O)[O-])cc1)c1c(O)c2ccccc2oc1=O` (stereo not given), the result was inactive.
For `CO[C@@H]1[C@H](OC(=O)/C=C/C=C/C=C/C=C/C(=O)O)CC[C@]2(CO2)[C@H]1[C@@]1(C)O[C@@H]1CC=C(C)C`, the result was inactive.
Still for that read-out and setting: as for `C=CCN1CCc2nc(N)sc2CC1`, the entry is “inactive”; as for `CCOC(=O)CC#N`, “inactive”; as for `CCCOC(=O)c1ccc(C(=O)OCCC)nc1`, “inactive”.
On to `Clc1nc(C(Cl)(Cl)Cl)c(Cl)c(Cl)c1Cl`, for which the result was inactive.
As for `CC(=O)Nc1ccc(C)cc1C`, the result was inactive.
Turning to `CCCCc1ccc2c(n1)[C@@H](c1ccc(OC)cc1C[C@H](C)C(=O)O)[C@H](C(=O)O)[C@H]2c1ccc2c(c1)OCO2`, the outcome was inactive.
With `C=C(C)C(=O)OCCCCCCCCCCOC(=O)C(=C)C`, the result was inactive.
In the case of `O[C@@H]1CO[C@H]2[C@@H]1OC[C@@H]2O`, the outcome was inactive.
`CC(=O)c1ccc(C(C)=O)cc1`: the result was inactive.
With `CCOc1ccc2ccccc2c1C(=O)N[C@@H]1C(=O)N2[C@@H]1SC(C)(C)[C@@H]2C(=O)O`, the outcome was inactive.
In the case of `COc1cc2c(cc1OC)-c1cc3ccc(OC)c(OC)c3c[n+]1CC2`, the result was inactive.
Take `CN(C)CCN(Cc1ccsc1)c1ccccn1`: the outcome was inactive.
On the same count and under the same terms, as for `CCCCC(CC)COC(=O)COc1ccc(Cl)cc1Cl` (stereo not given), the entry is “inactive”; as for `NCCCC[C@H](N[C@@H](CCc1ccccc1)C(=O)O)C(=O)N1CCC[C@H]1C(=O)O`, “inactive”.
In the case of `CCCCCC[C@@H](CCC)C(=O)O`, the result was inactive.
For `CCN(CCO)CCCC(C)Nc1ccnc2cc(Cl)ccc12` (stereo not given), the activation was -0.232% [at 6.97 µM] (inactive).
For the compound `C[C@]1(Cn2ccnn2)[C@H](C(=O)O)N2C(=O)C[C@H]2S1(=O)=O`, the result was inactive.
Same read-out and setting: as for `O=C(O)c1cc(-c2ccc(F)cc2F)ccc1O`, the entry is “inactive”.
In the case of `C[C@@H]1C[C@H]2[C@@H]3CCC4=CC(=O)C=C[C@]4(C)[C@@]3(F)[C@@H](O)C[C@]2(C)[C@H]1C(=O)CO`, the outcome was inactive.
For the compound `CC(C)OC(=O)c1ccccc1`, the result was inactive.
For `CC(C)(C)NCC(O)c1cc(O)cc(O)c1` (stereo not given), the outcome was inactive.
As to `CCCCCCCCCCCCCC(=O)OCC`, the result was inactive.
The same measure, in the same setting: as for `CCc1cccc(C)c1`, the entry is “inactive”.
In the case of `O=C(CCCl)NCc1ccccc1`, the outcome was inactive.
As to `CCCCC(CC)(CO)CO`, the outcome was inactive.
For `CC(C)(O)c1ccc(CNC(=O)c2cccnc2Oc2ccc(F)cc2)cc1`, the result was inactive.
On to `CCCc1ccc(O)c(OC)c1`, for which the result was inactive.
`NCc1ccco1`: the outcome was inactive.
On to `CN1C(=O)N(c2ccccc2Br)Cc2cnc(Nc3ccc4c(c3)OCC(CO)O4)nc21` (stereo not given), for which the result was inactive.
As for `CCN(Cc1c(F)cccc1Cl)c1c([N+](=O)[O-])cc(C(F)(F)F)cc1[N+](=O)[O-]`, the result was inactive.
On to `Cc1cc(O)c(C)c(C)c1O`, for which the outcome was inactive.
The same measure, in the same setting: as for `CCC(=O)OC(=O)CC`, the entry is “inactive”.
As to `CN1CCN(c2c(F)cc3c(=O)c(C(=O)O)cn(CCF)c3c2F)CC1`, the outcome was inactive.
The same measure, in the same setting: the value for `CCOC(=O)[C@H](O)[C@@H](O)C(=O)OCC` was “inactive”; that for `O=C(NCCO[N+](=O)[O-])c1cccnc1` was “inactive”; that for `Oc1ccc(C2CNCCc3c2cc(O)c(O)c3Cl)cc1` (stereo not given) was “inactive”.
As to `Cc1ccc(-n2nc(C(C)(C)C)cc2NC(=O)Nc2ccc(OCCN3CCOCC3)c3ccccc23)cc1`, the result was inactive.
The same measure, in the same setting: as for `CC1OCCC1=O` (stereo not given), the entry is “inactive”.
